The nature of assay [1]: qHTS assay to identify small molecule antagonists of the thyroid receptor (TR) signaling pathway (AID 743065). Note: nearly all actives have a fitted effect of over 55% in size. Note: potency is the fitted concentration of half-maximal effect. The procedure, abridged: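 GH3.TRE-Luc rat pituitary cells carrying two TR response elements driving luciferase were plated for 4 h, given compound plus 1 nM T3 (final), and incubated 23.5 h at 37 C. ONE-Glo luminescence measured reporter inhibition; CellTiter-Fluor fluorescence tracked cytotoxicity.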

In assay [2] the test system is thyroid hormone receptor (rat, GH3 cells). The assay can be described thus: qHTS assay to identify small molecule agonists of the thyroid receptor (TR) signaling pathway (AID 743066; calls by dose curve).
The next assay has as its target Aromatase (Homo sapiens) (UniProt P11511). The assay is described as follows: qHTS assay to identify aromatase inhibitors (AID 743083). Note: nearly all actives have a fitted effect of over 55% in size. Note: potency is the fitted concentration of half-maximal effect. For orientation: In qHTS, concentration-response curves come from the screen itself.
A short description of assay [3]: qHTS assay to identify aromatase inhibitors - cell viability counter screen (AID 743084).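 Note: cells stimulated with testosterone during compound exposure; nearly all actives have a fitted effect of over 55% in size.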 Note: potency is the fitted concentration of half-maximal effect.
In assay [4] the target is Aryl hydrocarbon receptor (Homo sapiens) (UniProt P35869). The assay can be described thus: qHTS assay to identify small molecule that activate the aryl hydrocarbon receptor (AhR) signaling pathway (AID 743085).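 Note: HG2L7.5c1 human HepG2 liver cells with stably integrated DRE-driven firefly reporter; series mostly up to about 70 µM; nearly all actives have a fitted effect of over 15% in size.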 The gist of the method:
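HepG2 cells stably carrying a 20-DRE firefly luciferase reporter (HG2L7.5c1) treated with compound for 24 hr at 37C. Luciferase read by ONE-Glo luminescence, with CellTiter-Fluor viability read first.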

Assay [5] can be described thus: qHTS assay to identify small molecule that activate the aryl hydrocarbon receptor (AhR) signaling pathway - cell viability counter screen (AID 743086). Note: nearly all actives have a fitted effect of over 45% in size. Note: potency is the fitted concentration of half-maximal effect. The gist of the method: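 HepG2-AhR-luc (HG2L7.5c1) cells, 4000/well, were preincubated 5 h at 37C, exposed to compound in qHTS format for 24 hr at 37C, then given CellTiter-Fluor for 30 min; viability was read as fluorescence in the reporter wells.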

Assay [6] can be described thus: qHTS assay to identify small molecule antagonists of the peroxisome proliferator-activated receptor gamma (PPARg) signaling pathway - cell viability counter screen (AID 743194). Note: nearly all actives have a fitted effect of over 55% in size. Note: potency is the fitted concentration of half-maximal effect. The gist of the method:
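PPARg-UAS-bla HEK293H cells were plated, rested 5 h at 37 C, then treated with compounds plus rosiglitazone (50 nM final) for 17 h at 37 C; viability was then read by CellTiter-Glo luminescence after 30 min at room temperature.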

A short description of assay [7]: qHTS assay for small molecule activators of the heat shock response signaling pathway (AID 743210; active = well fitted activation curve with a large enough effect in the signal ratio in the repeat runs, with a control signal flat, not every such curve was filed as active; the % refers to the signal ratio; note: potency is the fitted concentration of half-maximal effect;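 for activation: HeLa cells with beta-lactamase reporter driven by heat shock elements; series mostly up to about 63 µM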). The procedure, abridged:
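Reporter gene assay: HeLa cells stably bearing an HSE-bla construct, compound treatment 5 h at 37 C, LiveBLAzer substrate 2.5 h at RT, fluorescence intensity.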

Assay [8] is described as follows: qHTS assay to identify small molecule agonists of the peroxisome proliferator-activated receptor delta (PPARd) signaling pathway - cell viability counter screen (AID 743211). Note: nearly all actives have a fitted effect of over 55% in size. Note: potency is the fitted concentration of half-maximal effect. The procedure, abridged: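 PPARd-bla HEK293H cells (3000/well) were pre-incubated 5 h at 37 C, then exposed to compound for 17 h at 37 C. After 2 h with LiveBLAzer substrate, CellTiter-Glo was added to the same wells; luminescence read after 30 min at room temperature.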

Assay [9] is described as follows: qHTS assay to identify small molecule antagonists of the estrogen receptor alpha (ER-alpha) signaling pathway - cell viability counter screen (AID 743074; calls by dose curve;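 note: HEK293 cells carrying ER-alpha-UAS-bla reporter stimulated with 17beta-estradiol; nearly all actives have a fitted effect of over 45% in size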; note: potency is the fitted concentration of half-maximal effect).
Assay [10] is described as follows: qHTS assay to identify small molecule antagonists of the estrogen receptor alpha (ER-alpha) signaling pathway using the BG1 cell line - cell viability counter screen (AID 743081).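 Note: compound given together with 17beta-estradiol as the ER stimulus; nearly all actives have a fitted effect of over 45% in size.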 Note: potency is the fitted concentration of half-maximal effect.
Assay [11] addresses Peroxisome proliferator-activated receptor gamma (Homo sapiens) (UniProt P37231). The assay can be described thus: qHTS assay to identify small molecule agonists of the peroxisome proliferator-activated receptor gamma (PPARg) signaling pathway (AID 743094; active = well fitted activation curve with a large enough effect in the signal ratio in the repeat runs, not every such curve was filed as active; the % refers to the signal ratio). The gist of the method: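 Beta-lactamase FRET fluorescence was the read-out after a 1 h room-temperature substrate step, following 17 h compound treatment at 37C of HEK293H cells expressing a UAS-driven bla reporter responsive to PPARg.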

Assay [12] shares this target. The assay is described as follows: qHTS assay to identify small molecule antagonists of the peroxisome proliferator-activated receptor gamma (PPARg) signaling pathway (AID 743191; calls by dose curve; note: nearly all actives have a fitted effect of over 30% in size; note: potency is the fitted concentration of half-maximal effect). The gist of the method: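 GeneBLAzer PPARg UAS-bla HEK293H cells carrying a UAS-driven beta-lactamase reporter were plated at 3000 cells/well, preincubated 5 h at 37C, then given compound for 17 h at 37C; LiveBLAzer B/G FRET substrate was read after 1 h at room temperature.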

Assay [13] can be described thus: qHTS assay for small molecule agonists of the antioxidant response element (ARE) signaling pathway (AID 743202; active = well fitted activation curve with a large enough effect in the signal ratio in the repeat runs, not every such curve was filed as active; the % refers to the signal ratio; note: potency is the fitted concentration of half-maximal effect). The gist of the method: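 Compounds delivered in DMSO to ARE-bla HepG2 cells (2,000 cells/well, pre-incubated 5 h) and left 16 h at 37 C. LiveBLAzer B/G FRET substrate then added for 2 h at RT before fluorescence reading.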
Assay [14] in a line: qHTS assay for small molecule agonists of the antioxidant response element (ARE) signaling pathway - cell viability counter screen (AID 743203; calls by dose curve; note: nearly all actives have a fitted effect of over 55% in size; note: potency is the fitted concentration of half-maximal effect). The gist of the method:
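HepG2 cells carrying ARE-driven beta-lactamase; 2,000 cells/well; 5 hrs plating; compound pinned from DMSO; 16 hrs 37C/5% CO2; CellTiter-Glo added; 30 min RT; luminescence.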

In assay [15] the target is Estrogen receptor (Homo sapiens) (UniProt P03372). The assay can be described thus: qHTS assay to identify small molecule antagonists of the estrogen receptor alpha (ER-alpha) signaling pathway (AID 743069; active = well fitted curve in the direction sought with a large enough effect in the signal ratio in the repeat runs, not every such curve was filed as active; the % refers to the signal ratio). The gist of the method:
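Estradiol-stimulated ER-alpha-UAS-bla HEK293 cells, 18 hr compound exposure at 37C. LiveBLAzer B/G substrate, 2 hr RT, fluorescence read.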

Assay [16] in a line: qHTS assay to identify small molecule antagonists of the estrogen receptor alpha (ER-alpha) signaling pathway using the BG1 cell line (AID 743080; calls by dose curve;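 note: BG1 cells stimulated with 17beta-estradiol alongside compound; nearly all actives have a fitted effect of over 25% in size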; note: potency is the fitted concentration of half-maximal effect). The procedure, abridged: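 Luciferase inhibition measured with ONE-Glo after 30 min at RT in BG1Luc4E2 cells given test compounds and 17beta-estradiol for 21.5 h at 37 C; CellTiter-Fluor viability read in the same wells beforehand.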

Assay [17] in a line: qHTS assay for small molecule activators of the heat shock response signaling pathway - cell viability counter screen (AID 743209). Note: nearly all actives have a fitted effect of over 50% in size. Note: potency is the fitted concentration of half-maximal effect. The gist of the method: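 Luminescence from CellTiter-Glo, added after the beta-lactamase FRET read, gave the viability signal. Cells were HSE-bla HeLa treated with DMSO-dissolved compounds for 5 h at 37 C following overnight plating.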
Assay [18] deals with Estrogen receptor (Homo sapiens) (UniProt P03372). The assay can be described thus: qHTS assay to identify small molecule agonists of the estrogen receptor alpha (ER-alpha) signaling pathway (AID 743075; calls by dose curve;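 note: HEK293 GripTite cells with ER-alpha and UAS-driven beta-lactamase reporter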).
Estrogen receptor (Homo sapiens), sequence (P03372 whole entry, looked up): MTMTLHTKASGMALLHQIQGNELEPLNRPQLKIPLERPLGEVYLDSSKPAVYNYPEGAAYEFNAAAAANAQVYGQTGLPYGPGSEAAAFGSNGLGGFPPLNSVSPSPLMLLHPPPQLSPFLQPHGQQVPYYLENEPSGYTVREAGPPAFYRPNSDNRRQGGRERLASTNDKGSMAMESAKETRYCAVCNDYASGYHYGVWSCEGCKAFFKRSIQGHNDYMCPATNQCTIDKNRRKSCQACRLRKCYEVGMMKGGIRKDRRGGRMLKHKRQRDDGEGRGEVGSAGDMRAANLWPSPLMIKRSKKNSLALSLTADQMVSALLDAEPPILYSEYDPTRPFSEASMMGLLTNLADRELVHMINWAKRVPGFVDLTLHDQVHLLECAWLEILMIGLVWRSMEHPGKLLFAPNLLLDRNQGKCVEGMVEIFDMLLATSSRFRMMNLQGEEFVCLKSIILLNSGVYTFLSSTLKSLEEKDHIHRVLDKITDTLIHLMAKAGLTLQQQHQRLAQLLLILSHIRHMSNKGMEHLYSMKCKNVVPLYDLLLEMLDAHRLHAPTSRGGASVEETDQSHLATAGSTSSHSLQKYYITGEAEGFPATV
For assay [19] the target is unchanged. The assay can be described thus: qHTS assay to identify small molecule agonists of the estrogen receptor alpha (ER-alpha) signaling pathway using the BG1 cell line (AID 743079). Note: nearly all actives have a fitted effect of over 20% in size.

“And” between values parts separate entries of the source, which are not always exact repeats. Identical values can stand only once. Inconclusive results are not listed. A structure can be active in one record and inactive in another. The source made the active and inactive calls. Unless noted, calls come from the whole dose curve; as a rule, active = well fitted curve in the direction sought with a large enough effect in the repeat runs; inconclusive = weak or mixed curves; inactive = no such curve, though single readings can be large; an effect the other way counts as inactive or inconclusive.

Aromatase (Homo sapiens), sequence (P11511 whole entry, looked up): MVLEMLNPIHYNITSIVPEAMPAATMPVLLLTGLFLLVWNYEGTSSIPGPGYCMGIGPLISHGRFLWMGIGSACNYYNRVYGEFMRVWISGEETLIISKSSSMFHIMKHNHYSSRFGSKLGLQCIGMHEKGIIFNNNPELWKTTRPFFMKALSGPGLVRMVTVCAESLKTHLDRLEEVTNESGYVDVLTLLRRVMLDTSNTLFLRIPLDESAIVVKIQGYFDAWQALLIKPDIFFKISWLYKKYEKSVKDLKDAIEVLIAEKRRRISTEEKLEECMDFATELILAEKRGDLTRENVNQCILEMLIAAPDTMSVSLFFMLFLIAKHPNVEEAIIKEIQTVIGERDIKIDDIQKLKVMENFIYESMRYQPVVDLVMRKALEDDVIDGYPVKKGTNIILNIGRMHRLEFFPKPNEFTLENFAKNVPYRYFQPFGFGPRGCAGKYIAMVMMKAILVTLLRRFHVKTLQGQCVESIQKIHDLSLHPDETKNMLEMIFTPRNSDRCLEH
Peroxisome proliferator-activated receptor gamma (Homo sapiens), sequence (P37231 whole entry, looked up): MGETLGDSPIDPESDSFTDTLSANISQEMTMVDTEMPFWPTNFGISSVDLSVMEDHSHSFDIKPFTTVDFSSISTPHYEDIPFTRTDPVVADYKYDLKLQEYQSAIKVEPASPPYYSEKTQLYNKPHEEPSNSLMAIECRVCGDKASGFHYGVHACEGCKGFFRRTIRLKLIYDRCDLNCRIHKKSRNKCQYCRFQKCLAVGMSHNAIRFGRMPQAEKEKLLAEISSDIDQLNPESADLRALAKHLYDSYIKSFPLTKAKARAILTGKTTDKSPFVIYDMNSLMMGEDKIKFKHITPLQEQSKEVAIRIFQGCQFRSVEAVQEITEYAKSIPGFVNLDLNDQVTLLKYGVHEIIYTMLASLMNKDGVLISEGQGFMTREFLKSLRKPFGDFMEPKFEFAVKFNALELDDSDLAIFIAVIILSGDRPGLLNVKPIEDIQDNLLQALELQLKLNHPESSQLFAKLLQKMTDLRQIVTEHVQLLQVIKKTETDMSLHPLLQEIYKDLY
Aryl hydrocarbon receptor (Homo sapiens), sequence (P35869 whole entry, looked up): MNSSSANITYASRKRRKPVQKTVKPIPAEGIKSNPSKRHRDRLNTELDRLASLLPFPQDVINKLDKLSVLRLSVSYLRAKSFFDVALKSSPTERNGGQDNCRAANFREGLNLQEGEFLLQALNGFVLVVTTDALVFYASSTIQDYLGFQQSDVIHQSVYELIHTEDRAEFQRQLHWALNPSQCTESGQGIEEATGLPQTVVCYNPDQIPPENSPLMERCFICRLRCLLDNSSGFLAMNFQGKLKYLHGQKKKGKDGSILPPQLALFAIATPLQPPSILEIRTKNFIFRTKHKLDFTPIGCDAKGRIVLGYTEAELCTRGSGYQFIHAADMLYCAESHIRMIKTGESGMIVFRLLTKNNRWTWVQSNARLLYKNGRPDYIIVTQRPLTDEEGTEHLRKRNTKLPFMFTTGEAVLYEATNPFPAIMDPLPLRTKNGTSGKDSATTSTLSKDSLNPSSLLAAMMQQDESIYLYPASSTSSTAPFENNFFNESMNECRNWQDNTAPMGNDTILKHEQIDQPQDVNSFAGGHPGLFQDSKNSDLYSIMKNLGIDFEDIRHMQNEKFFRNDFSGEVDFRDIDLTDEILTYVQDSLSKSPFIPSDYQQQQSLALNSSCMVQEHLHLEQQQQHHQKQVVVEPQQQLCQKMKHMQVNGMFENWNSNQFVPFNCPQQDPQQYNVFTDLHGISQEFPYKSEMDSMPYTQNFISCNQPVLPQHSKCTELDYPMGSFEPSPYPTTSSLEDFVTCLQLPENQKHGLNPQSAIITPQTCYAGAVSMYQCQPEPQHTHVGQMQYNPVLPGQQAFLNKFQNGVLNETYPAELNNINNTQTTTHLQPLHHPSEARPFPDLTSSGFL

Turning to `CCCCCCC(O)CCCCCCCCCCC(=O)O` (stereo not given), the Potency result (in assay [1]; in assay [2]; in the assay with Aromatase (Homo sapiens); in assay [3]; in assay [4]; in [5]) was “inactive” each time. The Potency result in [7] is “inactive”. The Potency in assay [6] is 21.9 µM (active); in [8], 19.6 µM (active) and 19.5 µM (active).

On to `Cc1c(O)cccc1C(=O)N[C@@H](CSc1ccccc1)[C@H](O)CN1C[C@H]2CCCC[C@H]2C[C@H]1C(=O)NC(C)(C)C`, for which the Potency result in assay [2] and in assay [4] was “inactive” in each case. The Potency was 53.5 µM (active) in [9]; 18.8 µM (active) and 26.6 µM (active) in assay [10]; 26.6 µM (active) and 23.7 µM (active) in the assay with Aromatase (Homo sapiens); 7.5 µM (active) and 2.98 µM (active) in assay [3]; 13.3 µM (active) and 11.9 µM (active) in assay [5]; 21.3 µM (active) and 26.6 µM (active) in assay [6]. Besides, the Potency in assay [8] was 7.56 µM (active) and 18.8 µM (active).

Take `Nc1cc(S(=O)(=O)O)cc2cc(S(=O)(=O)O)cc(O)c12`: the Potency result (in assay [9]; in assay [10]; with Aromatase (Homo sapiens); in assay [3]; in assay [4]; in assay [5]) was “inactive” throughout. Moreover, the Potency entry in [11], in [12], in assay [6], in assay [13], in assay [14] and in assay [8] was “inactive” each time.

For the compound `CNCCC(Oc1ccc(C(F)(F)F)cc1)c1ccccc1` (stereo not given), the Potency in [1] was 11.9 µM (active) and 15.2 µM (active); in assay [9], “inactive and 48.4 µM (active)”; in the assay with Aromatase (Homo sapiens) it was 47.9 µM (active); in assay [3], “inactive and 47.9 µM (active)”; in assay [5] it was “inactive and 60.3 µM (active)”; in [14], 17 µM (active). In addition, the Potency in assay [8] was 27.2 µM (active) and 29.8 µM (active). Also, the Potency result in assay [10] and in assay [4] was “inactive” in each case.

`CC(C)(C)c1ccc(O)c(C(C)(C)C)c1`: the Potency in assay [1] is 30.5 µM (active) and 24.3 µM (active); in [9], 34.5 µM (active) and inactive; in [16], 48.6 µM (active); with Aromatase (Homo sapiens), 54.3 µM (active) and 54.5 µM (active); in assay [3] it was 48.4 µM (active) and 48.6 µM (active); in [6], 48.8 µM (active) and 38.9 µM (active). Also, the Potency in assay [8] was 38.7 µM (active) and 49 µM (active). Further, the Potency entry in assay [15], in [10], in assay [4], in assay [5] and in assay [11] was “inactive” throughout.

For `CC(C)(C)NC(=O)[C@@H]1CN(Cc2cccnc2)CCN1C[C@@H](O)C[C@@H](Cc1ccccc1)C(=O)N[C@H]1c2ccccc2C[C@H]1O`, the Potency result in [2], in assay [9], in assay [10], in assay [4], in [5] and in assay [6] was “inactive” in each case. Further, the Potency entry in assay [13], in assay [14], in assay [17], in assay [7] and in assay [8] was “inactive” each time. The Potency in the assay with Aromatase (Homo sapiens) was 29.8 µM (active) and inactive; in assay [3] it was 26.6 µM (active).

Consider `CN(C)c1ccc2nc3ccc(=[N+](C)C)cc-3sc2c1`, for which the Potency entry in assay [2], in [15], in assay [9] and in [11] was “inactive” in each case. For the same compound, the Potency in assay [10] was 18.8 µM (active) and 23.4 µM (active) and 54.5 µM (active); in [3] it was 23.7 µM (active) and 13.1 µM (active); in assay [5], 9.44 µM (active) and 16.6 µM (active) and 27.3 µM (active); in assay [12], 43.6 µM (active) and inactive; in assay [14], 11.7 µM (active) and 9.69 µM (active) and 11.9 µM (active); in assay [17] it was “inactive and 54.9 µM (active)”. In [8], the Potency was 9.39 µM (active) and 49 µM (active).

For the compound `CC(=O)C1=C(C)[C@@H]2C[C@@]3(C1)[C@H](C)CC[C@H]3C2(C)C`, the Potency entry in assay [2], in assay [15], in [9], in [18], in assay [19] and in assay [16] was “inactive” throughout. Also, the Potency result (in assay [10]; with Aromatase (Homo sapiens); in assay [3]; in assay [4]; in assay [5]; in [11]) was “inactive” each time. For the same compound, the Potency result in assay [12], in [13], in assay [14], in assay [17], in assay [7] and in assay [8] was “inactive” throughout.

With `O`, the Potency result (in [9]; in [10]; with Aromatase (Homo sapiens); in assay [3]; in [4]; in [5]) was “inactive” throughout. Besides, the Potency entry in assay [13], in [17] and in assay [8] was “inactive” throughout.

Turning to `CC(C)CCOCc1ccccc1`, the Potency entry in assay [15], in [9], in assay [18], in assay [19], in assay [16] and in assay [10] was “inactive” throughout. Besides, the Potency entry (in the assay with Aromatase (Homo sapiens); in [3]; in [4]; in assay [5]; in [11]; in assay [12]) was “inactive” throughout. Also, the Potency result in assay [6], in assay [13], in assay [7] and in assay [8] was “inactive” in each case.

In the case of `CCc1cc(C(C)(C)C)c(O)c(C(C)(C)C)c1`, the Potency result (in assay [2]; in assay [9]; in assay [10]; with Aromatase (Homo sapiens); in assay [3]; in assay [4]) was “inactive” throughout. Besides, the Potency entry in assay [5], in assay [11], in assay [12], in [6], in assay [13] and in assay [7] was “inactive” each time. Besides, the Potency entry in assay [8] was “inactive”.

Take `N[C@@H]1CONC1=O`: the Potency entry (in assay [10]; in the assay with Aromatase (Homo sapiens); in assay [3]; in [4]; in assay [5]; in assay [6]) was “inactive” in each case. For the same compound, the Potency entry in assay [13], in [14], in assay [17] and in [7] was “inactive” each time.

Take `O=C1CC2(CCCC2)CC(=O)N1CCCCN1CCN(c2ncccn2)CC1`: the Potency result in assay [2], in assay [9], in [10], in assay [5], in assay [6] and in [17] was “inactive” in each case. For the same compound, the Potency result in assay [7] and in assay [8] was “inactive” throughout. In addition, the Potency in assay [13] is 27.3 µM (active).

Turning to `CCN(CC)c1ccc2c(C)cc(=O)oc2c1`, the Potency entry (in assay [2]; in assay [19]; in assay [16]; with Aromatase (Homo sapiens); in assay [6]; in assay [14]) was “inactive” in each case. Also, the Potency result in assay [17] and in [8] was “inactive” each time. The Potency was 49.4 µM (active) and inactive in assay [9]; 31.1 µM (active) in [7].

In the case of `CC(COc1ccccc1)N(CCCl)Cc1ccccc1` (stereo not given), the Potency entry (in assay [9]; in assay [10]; in the assay with Aromatase (Homo sapiens); in assay [3]; in [5]; in [11]) was “inactive” throughout. The Potency result in assay [12], in [17] and in [8] was “inactive” throughout. Besides, the Potency in assay [14] is 61.1 µM (active) and inactive.

These data come from PubChem BioAssay (Tox21).
